From PubChem BioAssay (NCI)
About 83,000 compounds went through this panel and 20% of them were active in at least one assay; those are over-represented in the sample as a whole.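 Testing used 96-well plates and a 48-hour single-concentration exposure. Example: -40 means 40% of the starting cells died.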 Calls of active or inactive are those of the source. Rule for the calls: active = growth percent below 10; inactive = the rest.

Assays:
Assay in all cases: NCI-60 one-dose screen, 48 h (100 = growth as untreated, 0 = no growth, -100 = all killed)
Details in all cases: 10 µM unless noted
T-47D breast = system: T-47D breast
BT-549 breast = system: BT-549 breast
MDA-MB-435 melanoma = system: MDA-MB-435 melanoma
SW-620 colon = system: SW-620 colon
MCF7 breast = system: MCF7 breast
HCT-116 colon = system: HCT-116 colon
HCC-2998 colon = system: HCC-2998 colon
KM12 colon = system: KM12 colon

Measured: growth

CN1C(=O)N(C)C2C1NN=c1s/c(=C\C=C\c3ccccc3)c(=O)n12 (stereo not drawn)
inactive: T-47D breast 53.1% | BT-549 breast 55.2% | SW-620 colon 40% | HCT-116 colon 31.8% | HCC-2998 colon 63.1% | KM12 colon 23.2%
active: MDA-MB-435 melanoma 4.66% | MCF7 breast -94.6%

O=C(c1ccccc1)C1OC1c1ccc([N+](=O)[O-])cc1 (stereo not drawn)
active: SW-620 colon 9.23%
inactive: T-47D breast 52.6% | BT-549 breast 68.5% | MDA-MB-435 melanoma 39% | MCF7 breast 64.1% | HCT-116 colon 13.7% | HCC-2998 colon 115% | KM12 colon 62.6%

COc1cc2c(cc1O)CCN1C[C@@H](CC(C)C)[C@@H](O)C[C@@H]21
inactive: T-47D breast 91.1% | BT-549 breast 108% | MDA-MB-435 melanoma 103% | SW-620 colon 102% | MCF7 breast 102% | HCT-116 colon 101% | HCC-2998 colon 102% | KM12 colon 109%

O=C(Nc1cccc(-n2cc(-c3ccncc3)c(-c3ccc(Cl)c(O)c3)n2)c1)c1ccc(N2CCOCC2)c(C(F)(F)F)c1
active: SW-620 colon 6.29%
inactive: T-47D breast 69.4% | BT-549 breast 63.6% | MDA-MB-435 melanoma 35.2% | MCF7 breast 60.6% | HCT-116 colon 29.7% | HCC-2998 colon 56.4% | KM12 colon 30.6%

COc1ccc(-c2nc(/C=N/Nc3cc(C)nc4ccc(Cl)cc34)c(C)o2)cc1
active: T-47D breast -38% | BT-549 breast -34.9% | MDA-MB-435 melanoma -97.1% | SW-620 colon -88.6% | MCF7 breast -80.2% | HCT-116 colon -86% | HCC-2998 colon -48.3% | KM12 colon -87%

Nc1nnc(-c2ccc3ccccc3c2O)o1
inactive: T-47D breast 87.2% | BT-549 breast 103% | MDA-MB-435 melanoma 110% | SW-620 colon 84.9% | MCF7 breast 94% | HCT-116 colon 88.5% | HCC-2998 colon 89.5% | KM12 colon 99.4%

COc1ccccc1CNCCCN1C(=O)c2ccc3c4c(ccc(c24)C1=O)C(=O)N(CCCNCCCCNCCCN)C3=O
active: T-47D breast -36.4% | BT-549 breast -22.1% | MDA-MB-435 melanoma -13.4% | SW-620 colon -36.5% | MCF7 breast -38.4% | HCT-116 colon -2.94% | HCC-2998 colon -39% | KM12 colon -18.7%

CCOC(=O)c1cc(C(=O)c2cc(OC)c(OC)c(OC)c2)n2c1ccc1ccccc12
inactive: T-47D breast 11.1% | BT-549 breast 66.9% | SW-620 colon 18.8% | MCF7 breast 12.1% | HCT-116 colon 25.8% | HCC-2998 colon 69.5% | KM12 colon 28.5%
active: MDA-MB-435 melanoma -54.6%

COc1ccc(-c2[nH]nc(N)c2-c2cc(OC)c3c(c2)OCO3)cc1
inactive: T-47D breast 62% | BT-549 breast 59.2% | SW-620 colon 20.5% | MCF7 breast 32.3% | HCT-116 colon 30.9% | HCC-2998 colon 44.3% | KM12 colon 27.8%
active: MDA-MB-435 melanoma -12.8%

Nc1cccc(-c2nc3sccn3c2-c2ccnc(NCCNS(=O)(=O)c3ccc(C(F)(F)F)cc3)n2)c1
inactive: T-47D breast 46.2% | BT-549 breast 52.7% | MDA-MB-435 melanoma 27% | SW-620 colon 100% | MCF7 breast 32.8% | HCT-116 colon 55.1% | HCC-2998 colon 121% | KM12 colon 61.5%

COc1ccc(-c2nc(/C=C3/C(=O)Nc4ccc(F)cc43)c3ccccn23)cc1
inactive: T-47D breast 100% | BT-549 breast 104% | MDA-MB-435 melanoma 113% | SW-620 colon 87.7% | MCF7 breast 48.7% | HCT-116 colon 62% | HCC-2998 colon 104% | KM12 colon 102%

COc1ccc(Nc2nc(N)nc3c2CCN(Cc2ccc(OC)cc2OC)C3=O)cc1
inactive: T-47D breast 75.9% | BT-549 breast 74.9% | MDA-MB-435 melanoma 79.2% | SW-620 colon 80% | MCF7 breast 87.7% | HCT-116 colon 49.9% | HCC-2998 colon 94.2% | KM12 colon 85.1%

COc1ccc(Nc2ncccc2C(=O)NCc2cn(Cc3cccc(Oc4ccccc4)c3)nn2)c(OC)c1
active: MDA-MB-435 melanoma -24.2% | HCC-2998 colon -14.4%
inactive: T-47D breast 51.6% | BT-549 breast 43% | SW-620 colon 26.4% | MCF7 breast 25% | HCT-116 colon 15% | KM12 colon 17.9%

Cc1ccc(-c2nc(C#N)c(S(=O)(=O)n3nc(-c4ccccc4)cc3N)o2)cc1
inactive: T-47D breast 18.2% | BT-549 breast 96.8% | MDA-MB-435 melanoma 100% | SW-620 colon 31.8% | MCF7 breast 79.5% | HCT-116 colon 63% | HCC-2998 colon 112% | KM12 colon 107%

COc1cc(NC(=O)SC2=NCCS2)cc(OC)c1
inactive: T-47D breast 87.2% | BT-549 breast 95.4% | MDA-MB-435 melanoma 113% | SW-620 colon 95.8% | MCF7 breast 94.1% | HCT-116 colon 108% | HCC-2998 colon 114% | KM12 colon 106%

CC(C)(C)NCCC(O)c1cc2c(Cl)cc(Cl)cc2c2cc(C(F)(F)F)ccc12 (stereo not drawn)
inactive: BT-549 breast 69.6%
active: T-47D breast -78.3% | MDA-MB-435 melanoma -74.4% | SW-620 colon -73.3% | MCF7 breast -81.3% | HCT-116 colon -80.3% | HCC-2998 colon -83% | KM12 colon -90.9%
